Assay outcomes as filed in PubChem BioAssay.
TGFb SMAD3 inh – blocks TGF-b signaling | HepG2 CAGA-GFP TGF-b/SMAD3 reporter, GFP fluorescence, 18 h; TGF-beta stimulated, 500 pg/mL final | Potency, µM (series often up to 46.1 µM), for the others: at the top dose activity, negative = inhibition, most hits filed as inhibitors | 410,000 tested, 1.2% active | AID 588855; note: % is set by controls: 0 for no effect and ±100 for the full control effect; nearly all actives have a fitted effect of over 65% in size
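HEPG2 CAGA-GFP, 1000 cells/well; 2 h settle, 37 C; cpd via pin tool; TGF-b 500 pg/mL final; 18 h, 37 C; GFP imaging ex488/em500-530; %Activity normalised to -TGF-b and +DMSO controls; CRC fit, curve class.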
DT40 TDP1 CPT – growth inhibition of DT40 Tdp1-/-;hTDP1 cells with camptothecin (screen for TDP1 inhibitors) | chicken DT40 Tdp1-/-;hTDP1 cells + 20 nM CPT, ATP luminescence, 48 h | Potency, µM (top dose mostly 46.2 µM), for the others: at the highest dose activity change, negative = growth inhibition, hits mostly inhibitors | 420,000 tested, 12% active | AID 686979; note: % is set by controls: 0 for no effect and ±100 for the full control effect; nearly all actives have a fitted effect of over 55% in size
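Chicken DT40 Tdp1-/- cells stably complemented with human TDP1 were seeded at 400 cells/well in medium containing 20 nM camptothecin, exposed to pin-transferred compounds, and grown at 37 °C for at least 48 hr. Viability was read as ATP luminescence.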
ATXN viability – reduces viability in counter-screen for ATXN expression inhibitors | Potency, µM (top dose mostly 56.7 µM), actives largely listed as cytotoxic | 400,000 tested, 0.49% active | AID 651635 | S2 cells (HEK-293 line with an ATXN2-luciferase reporter) viability, CellTiter-Fluor protease fluorescence, 24 h; note: nearly all actives have a fitted effect of over 40% in size
TDP1 cell noCPT – qHTS for Inhibitors of human tyrosyl-DNA phosphodiesterase 1 (TDP1): qHTS in cells in absence of CPT; 420,000 tested, 15% active; DT40 Tdp1-/- hTDP1 cells, no CPT, ATP luminescence, 48 h; Potency, µM (titrated, usually from 46.2 µM), without a hit: at the highest dose activity change, negative = growth inhibition, usual class: inhibitors; note: % is set by controls: 0 for no effect and ±100 for the full control effect; nearly all actives have a fitted effect of over 55% in size
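A cellular qHTS used chicken DT40 cells lacking endogenous Tdp1 but carrying stably transfected human TDP1. Compounds were applied without camptothecin, and cell growth kinetics were judged by ATP-dependent luminescence after ≥48 hr.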
HepG2 tox – HepG2 cytotoxicity, counter-screen for TGF-b inhibitors | HepG2 CAGA-GFP viability, ATP luminescence, 18 h | Potency, µM (top dose mostly 46.1 µM), for the others: top-dose activity change, negative = cytotoxicity, most hits filed as cytotoxic | 410,000 tested, 0.76% active
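CellTiter-Glo luminescence gave cytotoxicity after 18 hours at 37 degrees C. The cells were HepG2 CAGA-GFP in 1% FBS DMEM, stimulated with 500 pg/mL TGF-beta after compound addition. %Activity was normalised to no-cell wells (complete cell-killing) and DMSO (no toxicity), and curves were fitted and classified.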
ATXN2 expr inh – inhibitors of ATXN2 expression; HEK-293 ATXN2-luciferase reporter, luminescence, 24 h; Potency, µM (titrated, usually from 57 µM), for the others: at the highest dose activity change, negative = inhibition, usual class: inhibitors; 360,000 tested, 0.72% active; AID 1745845; note: % is set by controls: 0 for no effect and ±100 for the full control effect; nearly all actives have a fitted effect of over 55% in size
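ATXN2-luciferase reporter cells (luciferase flanked by upstream and downstream ATXN2 gene portions) were treated 24 h at 37 °C with compounds at up to 57 uM. SteadyGlo luminescence gave expression; GF-AFC fluorescence gave viability.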
Active calls of the source: *; i = inactive; ? = inconclusive; / = no result given. Only some compounds are listed: those with a hit (about 17% of all), similar ones and a draw of the others. Calls come from the whole dose curve; as a rule, active = well fitted curve in the direction sought with a large enough effect; inconclusive = small, poorly fitted or top-dose-only effect, or another doubt; inactive = no such curve, though single readings can be large; an effect the other way counts as inactive or inconclusive. Potency is the fitted concentration of half-maximal effect.

SMILES	TGFb SMAD3 inh	DT40 TDP1 CPT	ATXN viability	TDP1 cell noCPT	HepG2 tox	ATXN2 expr inh
CCCCNC(=O)c1nc(C2CCN(S(=O)(=O)c3ccc(C(F)(F)F)cc3)CC2)oc1-c1ccccc1	/	5.8µM*	/	7.31µM*	/	/
COc1ccc(C)cc1Nc1n[n+](-c2ccccc2)c(-c2ccc(OC)c(OC)c2OC)s1	?	16.4µM*	?	18.4µM*	-22.4%	?
COc1cc(C2c3c(-c4ccccc4O)n[nH]c3C(=O)N2Cc2ccco2)cc(OC)c1OC (stereo not given)	-1.3%	-5.6%	?	0.4%	-17.5%	4.2%
COC(=O)[C@H]1C[C@@]2(O)CN(S(=O)(=O)c3ccc(C)cc3)C[C@@]2(OC(=O)NCc2ccccc2)C[C@H]1C(=O)OC	5.5%	?	i	?	2.7%	7.9%
COc1ccc(CN2CCC(N3CC(C)OC(C)C3)CC2)c(OC)c1 (stereo not given)	7.5%	6.9%	i	0.1%	-7.8%	-16.4%
CCOc1ccc(CNC(=O)CCCn2nc(C)c3sc4ccccc4c3c2=O)cc1	4.8%	?	/	?	-8.4%	/
CC(=O)/C=C1\N(C)c2ccc(C)cc2C1(C)C	22.4%	6.51µM*	i	5.17µM*	-0.1%	-8.4%
Cc1c(-c2nc(N)nc(Nc3ccccc3F)n2)oc2ccccc12	-7.6%	?	i	18.4µM*	-35.3%	107.3%
COc1ccc(CCNC(=S)N2CCC(C(=O)c3ccc(F)cc3)CC2)cc1OC	11.2µM*	?	i	?	-35.8%	/
COc1ccccc1CNc1nc(Nc2ccc(C)cc2C)c2sccc2n1	?	14.6µM*	?	7.31µM*	-49.1%	?
CCOc1ccccc1NC(=O)CSC1=Nc2ccccc2C2=NC(CC(=O)NC3CCCCC3)C(=O)N12 (stereo not given)	-27.3%	20.6µM*	?	20.6µM*	0.1%	2.3%
Cc1ccc(S(=O)(=O)n2cc(CO)c3ccccc32)cc1	?	?	i	?	-26.0%	-23.7%
COc1ccc(-c2nc(CCNC(=O)c3cccs3)cs2)cc1	?	16.4µM*	i	20.6µM*	-10.1%	-9.6%
COc1ccccc1Cc1c(-c2ccc(OC)c(OC)c2)nc2c(Cl)cc(C(F)(F)F)cn12	/	-26.8%	i	-27.1%	/	32.9%
C/C(=N/NC(=O)CCC(=O)Nc1ccc(Br)cc1)c1ccc(Br)cc1	1.1%	-15.0%	i	?	-16.0%	-17.3%
COc1cc(CNc2nc3ccccc3s2)cc(OC)c1OC	-6.2%	-0.2%	i	23.1µM*	-19.4%	-11.7%
O=C1CCN(S(=O)(=O)c2ccc(Cl)cc2)CC1	-11.4%	-14.2%	i	20.9%	-1.2%	3.4%
CC(C)NCCCCOc1ccc(Br)cc1Cl	5.1%	23.1µM*	i	18.4µM*	-32.0%	/
CC(C)c1ccc(CC(=O)N2CCC2(C)C(=O)NS(=O)(=O)c2cccc(C#N)c2)cc1 (stereo not given)	4.6%	0.4%	i	-1.5%	-3.8%	13.4%
COc1ccccc1NC(=O)C1=C(C)NC(=O)NC1c1ccco1 (stereo not given)	-16.6%	-5.0%	i	-6.3%	-9.2%	/
COc1cc(CN(C(=O)COc2ccc(C)cc2)c2ccccn2)cc(OC)c1OC	-4.4%	8.2µM*	i	9.2µM*	-20.1%	7.8%
Cc1ccc(OCCn2c(SCCO)nc3c(N)ncnc32)cc1	9.0%	?	i	?	-1.3%	-14.5%
COc1ccccc1/C=C\C=N\n1c(-c2ccc(Cl)cc2)n[nH]c1=S	0.0%	?	?	?	-21.3%	-14.8%
CCc1ccccc1NC(=O)C1CCCN(c2ncnc3onc(-c4ccc(F)cc4)c23)C1 (stereo not given)	-1.5%	?	?	?	-5.0%	/
COc1cccc(Nc2nc(N)nc(-c3oc4ccccc4c3C)n2)c1	?	6.51µM*	?	8.2µM*	-32.2%	39.5%
SMILES	TGFb SMAD3 inh	DT40 TDP1 CPT	ATXN viability	TDP1 cell noCPT	HepG2 tox	ATXN2 expr inh
CSc1ccc(C(=O)C2CCCN(C(=O)c3cc4cc(F)ccc4[nH]3)C2)cc1 (stereo not given)	-9.6%	18.4µM*	i	18.4µM*	-21.7%	-15.1%
COc1ccccc1C(=O)Nc1ccc(-c2cc(C(F)(F)F)nn2-c2ccccc2)cc1	-25.8%	4.11µM*	/	5.17µM*	-17.7%	/
Cc1nnc(N2C(=O)c3oc4ccccc4c(=O)c3C2c2ccc(F)cc2)s1 (stereo not given)	-11.8%	-1.8%	i	-0.4%	12.9%	9.4%
CCOC(=O)c1c(NC(=O)CSc2nnc(-c3ccc(C)cc3)o2)sc(C(C)=O)c1C	-8.2%	?	i	-25.4%	-9.8%	-6.3%
Fc1ccc2c(c1)C(c1ccc(N3CCOCC3)cc1)=NNC(c1cccs1)=N2	-3.2%	?	?	23.1µM*	-7.1%	-10.0%
Cc1ccc(NC(=O)C2CCN(c3nnc(C)c4c(C)n(-c5ccccc5)nc34)CC2)c(Cl)c1	?	13µM*	/	?	-18.6%	/
O=C(Nc1cccc(S(=O)(=O)NC2=NCCC2)c1)c1cc(-c2ccco2)nc2ccccc12	-29.1%	-28.7%	i	-29.2%	5.7%	-0.2%
O=C(COc1ccc([N+](=O)[O-])cc1)Nc1ccc2[nH]c(=O)[nH]c2c1	-5.8%	-10.9%	?	-4.5%	-1.0%	-5.2%
Nn1c(SCC(=O)Nc2ccc(N3CCOCC3)cc2)nnc1C1CC1	16.1%	-0.7%	?	-6.0%	-4.6%	/
CCOC(=O)CSc1nc(C(C)(C)C)nc2ccccc12	-16.5%	-20.5%	?	?	0.5%	-25.4%
CCOC(=O)c1nnn(-c2nonc2-n2cccc2)c1CCl	?	4.61µM*	i	6.51µM*	-20.2%	-25.9%
O=C(CN1CCOCC1)NN=Cc1ccc([N+](=O)[O-])o1	?	20.6µM*	i	?	-45.9%	-31.9%
CCOc1ccc(NC(=O)C2Cc3ccccc3N2C(=O)c2ccccc2)cc1 (stereo not given)	-13.8%	23.1µM*	i	20.6µM*	-22.6%	4.0%
CCCCCCCCN1C(=O)[C@H](CC(=O)NCC2CCCCC2)C[C@@]2(C(=O)OCC)CCCC=C12	/	20.6µM*	?	18.4µM*	/	?
Cn1c(CN2CCCCC2)nc2cc(NC(=O)c3ccccc3Cl)ccc21	-44.8%	16.4µM*	i	23.1µM*	-11.2%	3.2%
CCCN(CCC)CCCNC(=O)c1cc2c(-c3ccc(Cl)cc3)nn(C)c2s1	?	13µM*	25.1µM*	8.2µM*	-46.4%	?
